Among the data in PubChem BioAssay are composite z-score and z-score values, retold here.

Assay [1] deals with Plasmodium falciparum Sir2 (PF13_0152, Sir2A). In words: pfSir2 binders on small-molecule microarrays, primary screen, biochemical, small-molecule microarray, 635 nm fluorescence (AID 1098).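 Also: score merges spot fluorescence intensity with its signal-to-noise ratio.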 The settings on record: small-molecule microarray binding, fluorescence 635 nm; higher = more signal.
Assay [2] is described as follows: small-molecule microarray binders of probe aDKK1, primary screen, biochemical, biotinylated probe, 635/667 nm fluorescence (AID 1099).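 Also: score merges 667nm spot fluorescence with signal to noise across triplicate slides.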 The settings on record: higher = more signal.
Assay [3] in a line: small-molecule microarray binders of probe aCHRDL2, primary screen, biochemical, biotinylated probe, 635/667 nm fluorescence (AID 1100). The settings on record: higher = more signal.
Assay [4] is described as follows: splicing luciferase reporter signal modulators, primary screen, spliceosome inhibition project, cell-based, HEK293, splice +/- reporter (AID 1101).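 Also: HEK293 cells carrying a splicing-competent luciferase reporter gene; test concentration not given here.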 The settings on record: luminescence, 24 h, higher = more signal, called active from +8 up or from −8 down. In general terms: In a reporter assay the amount or activity of a reporter protein is the signal.
Assay [5] deals with Fibroblast growth factor 10 (Homo sapiens) (UniProt O15520). Briefly: FGF10 binders on small-molecule microarrays, primary screen, biochemical, small-molecule microarray, 635 nm fluorescence (AID 1102). The settings on record: FGF10 binding, fluorescence 635 nm, higher = more signal.
For assay [6], the system named is glycogen synthase kinase-3 (GSK3A per assay name; protocol says GSK3B). In words: GSK3 binders on small-molecule microarrays, primary screen, biochemical, small-molecule microarray, 635 nm fluorescence, GSK3A (AID 1103). Also: the record names both GSK3A and GSK3B. The settings on record: small-molecule microarray binding, fluorescence 635 nm; higher = more signal.
Assay [7] addresses Epidermal growth factor receptor (Homo sapiens) (UniProt P00533). Briefly: EGFR binders on small-molecule microarrays, primary screen, biochemical, small-molecule microarray, 635 nm fluorescence (AID 1104).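 Also: score merges 667 nm emission intensity with spot signal to noise over triplicate slides.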 The settings on record: EGFR binding, higher = more signal.
Assay [8] addresses Follistatin-related protein 3 (Homo sapiens) (UniProt O95633). Briefly: FSTL3 binders on small-molecule microarrays, primary screen, biochemical, small-molecule microarray, 635 nm fluorescence (AID 1105).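 Also: score merges emission near 667 nm and signal to noise per printed spot across three slides.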 The settings on record: FSTL3 binding, higher = more signal.
Assay [9] concerns the target Dickkopf-related protein 1 (Homo sapiens) (UniProt O94907). In words: DKK1 binders on small-molecule microarrays, primary screen, biochemical, small-molecule microarray, 635 nm fluorescence scan (AID 1106).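 Also: score merges emission near 667 nm with signal to noise over three replicate slides.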 The settings on record: DKK1 binding, higher = more signal.
For assay [10], the system named is Inhibin beta A chain (activin A). In words: INHBA (activin A) binders on microarrays, primary screen, biochemical, small-molecule microarray, 635 nm fluorescence scan (AID 1107).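 Also: mouse activin A protein probed at 4.33 µg/mL on printed slides; score merges bound-protein fluorescence near 667 nm with spot signal-to-noise.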 The settings on record: small-molecule microarray binding, higher = more signal.
Assay [11] deals with Human papillomavirus type 1a protein E7 (residues 44-93). In words: HPV1a E7 fragment binders on microarrays, primary screen, biochemical, small-molecule microarray, residues 44-93, 635 nm fluorescence (AID 1108).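 Also: E7 fragment applied at 1 µg/mL in TBST for 1 h at 4 C; score combines spot fluorescence with its signal to noise ratio.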 The settings on record: small-molecule microarray binding, fluorescence 635 nm; higher = more signal.
Assay [12] can be described thus: modulators of HCV replicon luciferase signal, primary screen, HCV replication inhibitor project, Huh7 cells, luciferase reporter (AID 1109).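 Also: huh7 hepatoma cells harbouring a luciferase neomycin HCV replicon reporter; luciferase luminescence as measure of HCV replicon replication; test concentration not given here.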 The settings on record: 48 h, higher = more signal.
Assay [13] deals with Left-right determination factor 2 (Homo sapiens) (UniProt O00292). In words: LEFTY2 binders on small-molecule microarrays, primary screen, biochemical, small-molecule microarray, 635 nm fluorescence scan (AID 1110). The settings on record: LEFTY2 binding, higher = more signal.
Assay [14] concerns the target Calmodulin-1 (Homo sapiens) (UniProt P0DP23). In words: CALM1 binders on microarrays, EGTA buffer, profiling panel, biochemical, small-molecule microarray, Cy5-labelled CALM1 (AID 1111).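 Also: labelled calmodulin applied in Tris saline Tween buffer holding calcium plus EGTA and DTT.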 The settings on record: Cy5-CALM1 binding fluorescence, higher = more signal.
Assay [15] shares this target. Briefly: calcium-bound CALM1 binders on microarrays, profiling panel, artefact control for SMM control-protein annotation, biochemical, small-molecule microarray, Cy5-labelled CALM1, plus calcium (AID 1112).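 Also: score merges spot fluorescence with signal to noise from triplicate slides.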 The settings on record: Cy5-CALM1 binding fluorescence, higher = more signal.
The nature of assay [16]: small-molecule microarray binders of probe aWnt5a, primary screen, biochemical, biotinylated probe, 635/667 nm fluorescence (AID 1113).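 Also: score merges 667 nm fluorescence intensity with signal-to-noise per printed feature.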 The settings on record: higher = more signal.
Assay [17] in a line: small-molecule microarray binders of probe aShh, primary screen, biochemical, biotinylated probe, 635/667 nm fluorescence (AID 1114).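 Also: probe is biotin-labelled aShh protein from a stem cell growth factor screen; measures binding of labelled protein to compounds printed on the slide; score merges feature fluorescence at 667 nm with signal-to-noise.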 The settings on record: higher = more signal.
Assay [18] can be described thus: small-molecule microarray binders of probe aNog, primary screen, biochemical, biotinylated probe, 635/667 nm fluorescence (AID 1115).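 Also: probe is biotinylated aNog protein used at 0.15 µg/mL for 1 h at 4 C; z-score combines 667 nm fluorescence of each spot with its signal to noise.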 The settings on record: higher = more signal.
Assay [19] has as its target Torsin-1A-interacting protein 1 (Homo sapiens) (UniProt Q5JTV8). Briefly: LAP1 binders from COS7 cell lysate, primary screen, small-molecule microarray, 635/667 nm fluorescence (AID 1116). The settings on record: COS7-hLAP1 lysate binding, 635 nm fluorescence, higher = more signal.
Assay [20] addresses Alpha-bungarotoxin (Bungarus multicinctus) (UniProt P60615). In words: alpha-bungarotoxin binders on microarray, profiling panel, artefact control for SMM control protein annotation, biochemical, small-molecule microarray, Alexa647 label, 635/667 nm fluorescence (AID 1117). The settings on record: alpha-BTX-A647 binding fluorescence, higher = more signal.

Active and inactive are the calls of the source.

Sequence of Follistatin-related protein 3 (Homo sapiens) (O95633 whole entry, looked up): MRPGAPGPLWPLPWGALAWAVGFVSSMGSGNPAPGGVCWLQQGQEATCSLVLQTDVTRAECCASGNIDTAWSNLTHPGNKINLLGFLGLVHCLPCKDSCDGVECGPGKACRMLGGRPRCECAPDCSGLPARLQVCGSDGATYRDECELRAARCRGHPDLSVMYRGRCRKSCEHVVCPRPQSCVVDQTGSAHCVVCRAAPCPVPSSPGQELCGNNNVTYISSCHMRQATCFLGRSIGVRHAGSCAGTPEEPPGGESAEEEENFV
Sequence of Dickkopf-related protein 1 (Homo sapiens) (O94907 whole entry, looked up): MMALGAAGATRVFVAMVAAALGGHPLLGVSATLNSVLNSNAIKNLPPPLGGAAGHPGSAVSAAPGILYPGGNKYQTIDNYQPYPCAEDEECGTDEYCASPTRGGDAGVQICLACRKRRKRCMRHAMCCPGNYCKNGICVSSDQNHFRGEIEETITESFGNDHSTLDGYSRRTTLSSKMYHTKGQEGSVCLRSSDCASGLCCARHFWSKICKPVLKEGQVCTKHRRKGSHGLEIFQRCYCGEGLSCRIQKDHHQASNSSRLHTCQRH
Sequence of Left-right determination factor 2 (Homo sapiens) (O00292 whole entry, looked up): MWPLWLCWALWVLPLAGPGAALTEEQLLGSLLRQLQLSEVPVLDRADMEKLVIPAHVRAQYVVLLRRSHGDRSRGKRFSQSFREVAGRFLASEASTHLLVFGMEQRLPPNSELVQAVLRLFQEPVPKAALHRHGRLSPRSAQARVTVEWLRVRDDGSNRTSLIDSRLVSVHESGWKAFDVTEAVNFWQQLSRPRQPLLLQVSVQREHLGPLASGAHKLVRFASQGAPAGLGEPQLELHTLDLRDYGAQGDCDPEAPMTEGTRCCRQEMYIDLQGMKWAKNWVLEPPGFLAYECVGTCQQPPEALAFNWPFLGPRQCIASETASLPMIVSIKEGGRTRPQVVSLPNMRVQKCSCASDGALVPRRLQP
Sequence of Epidermal growth factor receptor (Homo sapiens) (P00533 whole entry, looked up): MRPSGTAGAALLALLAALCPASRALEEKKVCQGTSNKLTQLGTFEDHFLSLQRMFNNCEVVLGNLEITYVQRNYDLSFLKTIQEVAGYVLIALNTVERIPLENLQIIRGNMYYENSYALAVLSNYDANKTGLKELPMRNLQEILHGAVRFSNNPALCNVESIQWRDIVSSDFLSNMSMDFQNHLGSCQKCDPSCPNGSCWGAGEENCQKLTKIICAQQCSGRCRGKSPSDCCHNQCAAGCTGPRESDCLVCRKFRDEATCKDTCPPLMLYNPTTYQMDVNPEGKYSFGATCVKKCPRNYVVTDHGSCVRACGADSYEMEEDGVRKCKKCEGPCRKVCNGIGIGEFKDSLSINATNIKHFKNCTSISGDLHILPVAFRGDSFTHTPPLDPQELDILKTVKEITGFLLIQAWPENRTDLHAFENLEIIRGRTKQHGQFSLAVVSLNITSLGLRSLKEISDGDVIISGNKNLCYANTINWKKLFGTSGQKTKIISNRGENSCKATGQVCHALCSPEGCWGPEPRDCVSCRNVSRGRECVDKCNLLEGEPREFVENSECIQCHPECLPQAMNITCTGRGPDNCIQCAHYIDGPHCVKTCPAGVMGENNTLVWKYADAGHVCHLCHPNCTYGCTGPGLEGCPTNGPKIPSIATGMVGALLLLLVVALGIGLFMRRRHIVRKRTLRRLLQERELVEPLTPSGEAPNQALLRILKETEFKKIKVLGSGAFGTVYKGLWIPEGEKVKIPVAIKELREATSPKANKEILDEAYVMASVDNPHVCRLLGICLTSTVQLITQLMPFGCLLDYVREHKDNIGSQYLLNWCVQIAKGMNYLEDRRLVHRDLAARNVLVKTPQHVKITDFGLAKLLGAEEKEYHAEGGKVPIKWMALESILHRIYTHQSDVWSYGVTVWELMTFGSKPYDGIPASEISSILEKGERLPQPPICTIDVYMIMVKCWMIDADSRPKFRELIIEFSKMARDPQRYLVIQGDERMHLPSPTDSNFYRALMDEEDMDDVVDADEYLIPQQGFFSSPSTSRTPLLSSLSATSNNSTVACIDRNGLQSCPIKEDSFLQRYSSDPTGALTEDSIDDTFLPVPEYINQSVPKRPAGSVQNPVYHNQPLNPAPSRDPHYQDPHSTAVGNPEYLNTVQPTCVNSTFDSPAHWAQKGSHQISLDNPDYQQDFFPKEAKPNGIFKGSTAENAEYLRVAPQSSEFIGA
Sequence of Alpha-bungarotoxin (Bungarus multicinctus) (P60615 whole entry, looked up): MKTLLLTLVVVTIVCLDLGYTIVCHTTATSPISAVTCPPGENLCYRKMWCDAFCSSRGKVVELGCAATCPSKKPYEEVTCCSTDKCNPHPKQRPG
Sequence of Fibroblast growth factor 10 (Homo sapiens) (O15520 whole entry, looked up): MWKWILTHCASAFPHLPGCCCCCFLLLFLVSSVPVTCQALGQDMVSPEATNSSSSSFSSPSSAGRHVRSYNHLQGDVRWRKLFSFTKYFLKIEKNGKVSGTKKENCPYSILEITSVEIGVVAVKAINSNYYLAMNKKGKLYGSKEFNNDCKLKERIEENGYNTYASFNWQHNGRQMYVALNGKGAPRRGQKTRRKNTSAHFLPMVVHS
Sequence of Torsin-1A-interacting protein 1 (Homo sapiens) (Q5JTV8 whole entry, looked up): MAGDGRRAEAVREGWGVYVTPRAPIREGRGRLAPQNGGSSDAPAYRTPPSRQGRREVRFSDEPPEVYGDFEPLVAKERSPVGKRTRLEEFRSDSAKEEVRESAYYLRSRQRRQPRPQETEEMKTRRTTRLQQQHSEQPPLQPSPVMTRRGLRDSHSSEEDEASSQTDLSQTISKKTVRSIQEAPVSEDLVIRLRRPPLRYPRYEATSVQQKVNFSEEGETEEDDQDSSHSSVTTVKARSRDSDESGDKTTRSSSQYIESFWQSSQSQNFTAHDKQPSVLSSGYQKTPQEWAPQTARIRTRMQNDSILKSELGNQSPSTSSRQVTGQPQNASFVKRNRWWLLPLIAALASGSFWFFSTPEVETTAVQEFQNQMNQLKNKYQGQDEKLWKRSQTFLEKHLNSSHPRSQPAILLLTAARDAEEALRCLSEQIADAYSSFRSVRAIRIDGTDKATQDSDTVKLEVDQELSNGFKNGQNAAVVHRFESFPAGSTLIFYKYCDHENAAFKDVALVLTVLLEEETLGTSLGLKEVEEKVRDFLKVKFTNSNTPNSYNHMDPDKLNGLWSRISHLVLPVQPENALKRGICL

For the compound `COCCOC(=O)N1C(=O)[C@@]2(c3cc(C#CC4(O)CCCCCC4)ccc31)[C@H](C(=O)Nc1nc3ccccc3s1)[C@H]1C(=O)O[C@H](c3ccccc3)[C@H](c3ccccc3)N1[C@@H]2c1ccc(OCCO)cc1`, the composite z-score stood at 1.28 in [1]; 0.0895 in [2]; 0.0903 in assay [3]; 1.25 in assay [5]; 1.3 in [6]; 0.583 in assay [7]. The composite z-score in [8] was determined as 1.37; in [9], 0.84; in assay [10], 0.8; in [11], 1.31; in [13], 0.726; in assay [14] it was 0.693. Besides, the composite z-score in [15] was -0.271; in assay [16], -0.169; in assay [17], 0.138; in assay [18], 0.0824; in assay [19], -0.105; in assay [20], 1.21. Besides, the z-score in [4] was -0.426 (inactive); in assay [12], -2.33.

As for `C=C[C@H](C)[C@@H](OC(=O)Nc1ccc(SC)cc1)c1ccc(O)c2ccccc12`, the composite z-score is 1.3 in assay [1]; -0.118 in [2]; 0.216 in assay [3]; 1.33 in assay [5]; 1.28 in assay [6]; 1.07 in [7]. Besides, the composite z-score in [8] was 1.44; in assay [9] it was 1.34; in [10] it was 0.482; in [11], 1.41; in assay [13], 1.23; in [14] it was 0.988. The composite z-score in [15] was -0.0069; in [16] it was -0.101; in assay [17], -0.0553; in [18] it was -0.343; in assay [19], 0.575; in [20], 0.893. Further, the z-score was -0.8 (inactive) in assay [4] and -0.751 in [12].

`COc1ccccc1CN1C(=O)c2ccccc2[C@@]2(Cc3ccccc3N(CCCN(C)C)C2=O)[C@@H]1c1ccc(CO)cc1`: the composite z-score in assay [1] was 0.269; in assay [2], -0.169; in assay [3], -0.649; in assay [5], 0.165; in assay [6], 0.0081; in assay [7], 0.237. Further, the composite z-score in [8] is 0.76; in [9], 1.05; in assay [10], 1.19; in assay [11], -0.0362; in assay [13], 0.524; in [14] it was -0.0574. The composite z-score is -0.688 in assay [15]; -0.165 in assay [16]; -0.282 in [17]; -0.273 in assay [18]; 0.0163 in assay [19]; -0.94 in assay [20]. Besides, the z-score is -0.706 (inactive) in assay [4] and -1.86 in assay [12].

With `COc1ccc(-c2cc3c(c(Cc4ccccc4)n2)[Si](C(C)C)(C(C)C)OC3)cn1`, the composite z-score was 0.409 in assay [1]; 0.0847 in assay [2]; -0.386 in assay [3]; -0.156 in assay [5]; -0.949 in [6]; 0.343 in [7]. Moreover, the composite z-score in [8] is -0.139; in assay [9] it was 0.085; in assay [10], 0.256; in assay [11], -0.864; in assay [13] it was -0.0979; in assay [14] it was -0.646. Moreover, the composite z-score in [15] was 0.0817; in assay [16], -0.13; in assay [17], -0.0849; in [18], -0.0855; in assay [19], -0.0516; in assay [20], -0.26. Moreover, the values for the z-score in [4] and in [12] were -0.267 (inactive) and -0.421, respectively.

For `CC(C)(C)OC(=O)CC[C@]1(C(=O)NCCN2CCOCC2)COC(c2ccc(OCCCO)cc2)=N1`, the composite z-score is 0.706 in assay [1]; 0.0968 in assay [2]; 0.465 in [3]; 1.42 in assay [5]; 0.743 in [6]; -0.422 in assay [7]. The composite z-score was 0.683 in [8]; -0.105 in assay [9]; 0.295 in assay [10]; 1.42 in assay [11]; 0.051 in [13]; 0.762 in assay [14]. In addition, the composite z-score in assay [15] is -0.23; in assay [16], 0.0559; in assay [17] it was -0.0066; in assay [18], 0.951; in [19] it was 1.27; in [20], 0.791. Moreover, the z-score is -0.686 (inactive) in [4] and -0.464 in [12].

As for `NCCCCCNC(=O)[C@H]1C[C@H]2C(=O)N[C@@H](Cc3ccccc3)C(=O)N2[C@H]1c1cccc(OCCO)c1`, the composite z-score was 0.0864 in assay [1]; 1.15 in assay [2]; 0.942 in assay [3]; -0.0314 in assay [5]; 0.213 in [6]; 0.0441 in assay [7]. Also, the composite z-score in assay [8] was 0.6; in assay [9], 0.4; in [10], 1.34; in assay [11] it was 0.509; in [13], 0.115; in assay [14] it was 1.85. For the same compound, the composite z-score in assay [15] worked out at 1.06; in assay [16] it was 0.0328; in assay [17], 0.246; in [18], 0.296; in [19], 2.09; in [20], 2.07. Moreover, the z-score in [4] is -0.365 (inactive); in assay [12], -0.82.
